PubChem BioAssay AID1159580 (chemical genetic matrix, 2015)
“And” between values parts separate entries of the source, which are not always exact repeats. Identical values can stand only once. About 2,000 (36%) of roughly 5,500 compounds were called active. About 18% were inconclusive and are not listed. Cut-off read from the data, not from the text of the source: active = normalized growth mostly below about 0.91 (no sharp cut-off); inconclusive = no clear call, values can overlap the other calls; inactive = mostly above about 0.92. The list shows a part of the results.

Experiment: chemical genetic growth profiling, strain panel (AID 1159580);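 note: tested at 20 µM; growth read once vehicle control cultures reached saturation at 30 °C; 1 = growth at the plate median or of vehicle wells; lower values mean less growth of the strain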
Details: growth OD

Measured: normalized growth

N[C@@H]1CONC1=O
inactive: S. cerevisiae deletion strains, locus YAL021C, strain ccr4, hits give low values 0.982 | S. cerevisiae deletion strains, locus YAL026C, strain drs2, hits give low values 0.977 | S. cerevisiae deletion strains, locus YAL030W, strain snc1, hits give low values 0.973 | S. cerevisiae deletion strains, locus YBL061C, strain skt5, hits give low values 0.963 | S. cerevisiae deletion strains, locus YBR009C, strain hhf1, hits give low values 1.02 | S. cerevisiae deletion strains, locus YBR021W, strain FUR4, hits give low values 1.01 | S. cerevisiae deletion strains, locus YBR023C, strain chs3, hits give low values 0.975 | S. cerevisiae deletion strains, locus YBR171W, strain sec66, hits give low values 0.974 | S. cerevisiae deletion strains, locus YBR229C, strain ROT2, hits give low values 1.01 | S. cerevisiae deletion strains, locus YBR231C, strain swc5, hits give low values 1.01 | S. cerevisiae deletion strains, locus YBR279W, strain paf1, hits give low values 0.964 | S. cerevisiae deletion strains, locus YCL011C, strain gbp2, hits give low values 0.969 | S. cerevisiae deletion strains, locus YCL016C, strain dcc1, hits give low values 0.953 | S. cerevisiae deletion strains, locus YCL029C, strain bik1, hits give low values 1.01 | S. cerevisiae deletion strains, locus YCL069W, strain vba3, hits give low values 0.98 | S. cerevisiae deletion strains, locus YCR088W, strain abp1, hits give low values 0.981 | S. cerevisiae deletion strains, locus YDL005C, strain med2, hits give low values 0.958 | S. cerevisiae deletion strains, locus YDL035C, strain GPR1, hits give low values 1.03 | S. cerevisiae deletion strains, locus YDL040C, strain nat1, hits give low values 0.971 | S. cerevisiae deletion strains, locus YDL074C, strain BRE1, hits give low values 1.02 | S. cerevisiae deletion strains, locus YDL101C, strain DUN1, hits give low values 1.02 | S. cerevisiae deletion strains, locus YDL185W, strain tfp1, hits give low values 1.02 | S. cerevisiae deletion strains, locus YDL192W, strain arf1, hits give low values 1.01 | S. cerevisiae deletion strains, locus YDR001C, strain nth1, hits give low values 0.986 | S. cerevisiae deletion strains, locus YDR069C, strain doa4, hits give low values 1.01 | S. cerevisiae deletion strains, locus YDR101C, strain arx1, hits give low values 1 | S. cerevisiae deletion strains, locus YDR137W, strain rgp1, hits give low values 1.01 | S. cerevisiae deletion strains, locus YDR159W, strain sac3, hits give low values 0.995 | S. cerevisiae deletion strains, locus YDR162C, strain NBP2, hits give low values 1.03 | S. cerevisiae deletion strains, locus YDR195W, strain ref2 0.983 | S. cerevisiae deletion strains, locus YDR297W, strain sur2, hits give low values 0.993 | S. cerevisiae deletion strains, locus YDR318W, strain mcm21, hits give low values 1.02 | S. cerevisiae deletion strains, locus YDR334W, strain swr1, hits give low values 0.97 | S. cerevisiae deletion strains, locus YDR335W, strain msn5, hits give low values 0.991 | S. cerevisiae deletion strains, locus YDR388W, hits give low values 1.01 | S. cerevisiae deletion strains, locus YDR392W, strain spt3, hits give low values 0.934 | S. cerevisiae deletion strains, locus YDR502C, strain sam2, hits give low values 1.02 | S. cerevisiae deletion strains, locus YEL003W, strain gim4, hits give low values 0.992 | S. cerevisiae deletion strains, locus YEL037C, strain rad23, hits give low values 0.982 | S. cerevisiae deletion strains, locus YEL061C, strain CIN8 (second series), hits give low values 1 | S. cerevisiae deletion strains, locus YEL061C, strain CIN8, hits give low values 1.01 | S. cerevisiae deletion strains, locus YER015W, strain faa2, hits give low values 0.99 | S. cerevisiae deletion strains, locus YER016W, strain bim1, hits give low values 0.946 | S. cerevisiae deletion strains, locus YER110C, hits give low values 1.02 | S. cerevisiae deletion strains, locus YER111C, strain swi4, hits give low values 0.992 | S. cerevisiae deletion strains, locus YER155C, strain BEM2 (second series), hits give low values 1.03 | S. cerevisiae deletion strains, locus YER155C, strain BEM2, hits give low values 0.999 | S. cerevisiae deletion strains, locus YER167W, strain BCK2, hits give low values 1.01 | S. cerevisiae deletion strains, locus YFR010W, strain ubp6, hits give low values 0.997 | S. cerevisiae deletion strains, locus YGL078C, strain dbp3, hits give low values 1.01 | S. cerevisiae deletion strains, locus YGL086W, strain mad1, hits give low values 1.01 | S. cerevisiae deletion strains, locus YGL167C, strain pmr1, hits give low values 0.987 | S. cerevisiae deletion strains, locus YGL173C, strain kem1, hits give low values 0.984 | S. cerevisiae deletion strains, locus YGL227W, strain vid30, hits give low values 0.961 | S. cerevisiae deletion strains, locus YGL240W, strain doc1, hits give low values 1.01 | S. cerevisiae deletion strains, locus YGL248W, strain PDE1, hits give low values 1.01 | S. cerevisiae deletion strains, locus YGL253W, strain hxk2, hits give low values 0.969 | S. cerevisiae deletion strains, locus YGR135W, strain pre9, hits give low values 1.02 | S. cerevisiae deletion strains, locus YGR252W, strain gcn5, hits give low values 1.02 | S. cerevisiae deletion strains, locus YHR013C, strain ard1, hits give low values 0.964 | S. cerevisiae deletion strains, locus YHR027C, strain rpn1, hits give low values 1 | S. cerevisiae deletion strains, locus YHR030C, strain SLT2, hits give low values 1.01 and 1.03 | S. cerevisiae deletion strains, locus YHR079C, strain IRE1 (second series), hits give low values 1.01 | S. cerevisiae deletion strains, locus YHR079C, strain IRE1, hits give low values 1.03 | S. cerevisiae deletion strains, locus YHR094C, strain hxt1, hits give low values 1.01 | S. cerevisiae deletion strains, locus YHR129C, strain ARP1, hits give low values 1.01 | S. cerevisiae deletion strains, locus YHR142W, strain chs7, hits give low values 0.981 | S. cerevisiae deletion strains, locus YHR200W, strain rpn10, hits give low values 1.01 | S. cerevisiae deletion strains, locus YIL066C, strain RNR3, hits give low values 1.03 | S. cerevisiae deletion strains, locus YIL073C, strain SPO22, hits give low values 1.02 | S. cerevisiae deletion strains, locus YIL125W, strain kgd1, hits give low values 1.02 | S. cerevisiae deletion strains, locus YIR030C, strain dcg1, hits give low values 1.04 | S. cerevisiae deletion strains, locus YJL092W, strain hpr5, hits give low values 0.992 | S. cerevisiae deletion strains, locus YJL095W, strain BCK1 (second series), hits give low values 0.975 | S. cerevisiae deletion strains, locus YJL095W, strain BCK1, hits give low values 1.02 and 1.03 | S. cerevisiae deletion strains, locus YJL115W, strain asf1, hits give low values 0.968 | S. cerevisiae deletion strains, locus YJL129C, strain trk1, hits give low values 0.977 | S. cerevisiae deletion strains, locus YJL134W, strain LCB3, hits give low values 1.01 | S. cerevisiae deletion strains, locus YJL154C, strain vps35, hits give low values 0.985 | S. cerevisiae deletion strains, locus YJL164C, strain tpk1, hits give low values 1 | S. cerevisiae deletion strains, locus YJL166W, strain qcr8, hits give low values 0.998 | S. cerevisiae deletion strains, locus YJL168C, strain set2, hits give low values 1.01 | S. cerevisiae deletion strains, locus YJL187C, strain SWE1 (second series), hits give low values 1.05 | S. cerevisiae deletion strains, locus YJR043C, strain POL32, hits give low values 1 | S. cerevisiae deletion strains, locus YJR066W, strain TOR1, hits give low values 0.979 | S. cerevisiae deletion strains, locus YJR075W, strain HOC1, hits give low values 1.02 | S. cerevisiae deletion strains, locus YKL009W, strain mrt4, hits give low values 1.03 | S. cerevisiae deletion strains, locus YKL068W, hits give low values 1.01 | S. cerevisiae deletion strains, locus YKL085W, strain MDH1 (second series), hits give low values 1.05 | S. cerevisiae deletion strains, locus YKL085W, strain MDH1, hits give low values 1.05 | S. cerevisiae deletion strains, locus YKL160W, strain elf1, hits give low values 0.935 | S. cerevisiae deletion strains, locus YKR001C, strain vps1, hits give low values 1.02 | S. cerevisiae deletion strains, locus YKR026C, strain gcn3, hits give low values 0.986 | S. cerevisiae deletion strains, locus YKR091W, strain srl3, hits give low values 0.983 | S. cerevisiae deletion strains, locus YLL001W, strain dnm1, hits give low values 1.01 | S. cerevisiae deletion strains, locus YLL026W, hits give low values 0.983 | S. cerevisiae deletion strains, locus YLL041C, strain sdh2, hits give low values 0.975 | S. cerevisiae deletion strains, locus YLR027C, strain aat2, hits give low values 0.997 | S. cerevisiae deletion strains, locus YLR039C, strain RIC1, hits give low values 0.975 | S. cerevisiae deletion strains, locus YLR058C, strain SHM2, hits give low values 1.02 | S. cerevisiae deletion strains, locus YLR102C, strain apc9, hits give low values 1.01 | S. cerevisiae deletion strains, locus YLR113W, strain HOG1, hits give low values 1.03 | S. cerevisiae deletion strains, locus YLR221C, strain rsa3, hits give low values 1.03 | S. cerevisiae deletion strains, locus YLR258W, strain gsy2, hits give low values 0.97 | S. cerevisiae deletion strains, locus YLR262C, strain YPT6 (second series), hits give low values 1 | S. cerevisiae deletion strains, locus YLR262C, strain YPT6, hits give low values 1.01 | S. cerevisiae deletion strains, locus YLR268W, strain sec22, hits give low values 1.02 | S. cerevisiae deletion strains, locus YLR320W, strain mms22, hits give low values 0.997 | S. cerevisiae deletion strains, locus YLR330W, strain CHS5, hits give low values 1.01 | S. cerevisiae deletion strains, locus YLR342W, strain FKS1 (second series), hits give low values 1.02 | S. cerevisiae deletion strains, locus YLR342W, strain FKS1, hits give low values 0.99 | S. cerevisiae deletion strains, locus YLR357W, strain rsc2, hits give low values 0.948 | S. cerevisiae deletion strains, locus YLR370C, strain arc18, hits give low values 0.968 | S. cerevisiae deletion strains, locus YLR371W, strain rom2, hits give low values 0.998 | S. cerevisiae deletion strains, locus YLR384C, strain iki3, hits give low values 0.991 | S. cerevisiae deletion strains, locus YLR418C, strain cdc73, hits give low values 1.06 | S. cerevisiae deletion strains, locus YML016C, strain PPZ1, hits give low values 1.01 | S. cerevisiae deletion strains, locus YML032C, strain rad52, hits give low values 1.01 | S. cerevisiae deletion strains, locus YML120C, strain ndi1, hits give low values 0.994 | S. cerevisiae deletion strains, locus YML124C, strain tub3, hits give low values 1.02 | S. cerevisiae deletion strains, locus YMR058W, strain fet3, hits give low values 1.03 | S. cerevisiae deletion strains, locus YMR078C, strain ctf18, hits give low values 1.02 | S. cerevisiae deletion strains, locus YMR125W, strain sto1, hits give low values 0.968 | S. cerevisiae deletion strains, locus YMR129W, hits give low values 0.969 | S. cerevisiae deletion strains, locus YMR205C, strain PFK2, hits give low values 0.994 | S. cerevisiae deletion strains, locus YMR223W, strain ubp8, hits give low values 1.03 | S. cerevisiae deletion strains, locus YMR231W, strain pep5, hits give low values 0.98 | S. cerevisiae deletion strains, locus YMR307W, strain GAS1, hits give low values 0.923 | S. cerevisiae deletion strains, locus YNL067W, strain RPL9B, hits give low values 1.02 | S. cerevisiae deletion strains, locus YNL071W, strain lat1, hits give low values 0.996 | S. cerevisiae deletion strains, locus YNL183C, strain NPR1, hits give low values 0.973 | S. cerevisiae deletion strains, locus YNL209W, strain ssb2, hits give low values 0.989 | S. cerevisiae deletion strains, locus YNL233W, strain BNI4, hits give low values 1.02 | S. cerevisiae deletion strains, locus YNL248C, strain rpa49, hits give low values 0.94 | S. cerevisiae deletion strains, locus YNL250W, strain rad50, hits give low values 1.01 | S. cerevisiae deletion strains, locus YNL271C, strain bni1, hits give low values 1.02 | S. cerevisiae deletion strains, locus YNL298W, strain CLA4, hits give low values 1.01 | S. cerevisiae deletion strains, locus YNL307C, strain MCK1, hits give low values 1.02 | S. cerevisiae deletion strains, locus YNL322C, strain KRE1 (second series), hits give low values 0.947 | S. cerevisiae deletion strains, locus YNR049C, strain mso1, hits give low values 0.982 | S. cerevisiae deletion strains, locus YNR052C, strain pop2, hits give low values 1.02 | S. cerevisiae deletion strains, locus YOL012C, strain htz1 0.629 | S. cerevisiae deletion strains, locus YOL147C, strain pex11, hits give low values 1.01 | S. cerevisiae deletion strains, locus YOR001W, strain rrp6, hits give low values 1.02 | S. cerevisiae deletion strains, locus YOR061W, strain CKA2, hits give low values 1.02 | S. cerevisiae deletion strains, locus YOR069W, strain VPS5, hits give low values 1.02 | S. cerevisiae deletion strains, locus YOR070C, strain gyp1, hits give low values 0.984 | S. cerevisiae deletion strains, locus YOR080W, strain dia2, hits give low values 0.967 | S. cerevisiae deletion strains, locus YOR083W, strain WHI5, hits give low values 0.908 | S. cerevisiae deletion strains, locus YOR106W, strain vam3, hits give low values 0.937 | S. cerevisiae deletion strains, locus YOR136W, strain idh2, hits give low values 1.02 | S. cerevisiae deletion strains, locus YOR144C, strain elg1, hits give low values 1.02 | S. cerevisiae deletion strains, locus YOR184W, strain ser1, hits give low values 1.02 | S. cerevisiae deletion strains, locus YOR231W, strain MKK1, hits give low values 1.04 | S. cerevisiae deletion strains, locus YOR265W, strain rbl2, hits give low values 0.986 | S. cerevisiae deletion strains, locus YOR270C, strain vph1, hits give low values 1.05 | S. cerevisiae deletion strains, locus YOR290C, strain snf2, hits give low values 0.951 | S. cerevisiae deletion strains, locus YOR316C, strain cot1, hits give low values 1.02 | S. cerevisiae deletion strains, locus YPL051W, strain arl3, hits give low values 0.957 | S. cerevisiae deletion strains, locus YPL078C, strain atp4, hits give low values 0.963 | S. cerevisiae deletion strains, locus YPL106C, strain sse1, hits give low values 0.953 | S. cerevisiae deletion strains, locus YPL240C, strain hsp82, hits give low values 1 | S. cerevisiae deletion strains, locus YPL256C, strain CLN2, hits give low values 1.12 | S. cerevisiae deletion strains, locus YPR119W, strain clb2, hits give low values 1.02 | S. cerevisiae deletion strains, locus YPR141C, strain kar3, hits give low values 1.02 | S. cerevisiae deletion strains, locus YPR163C, strain tif3, hits give low values 1.02 | S. cerevisiae deletion strains, locus YPR167C, strain met16, hits give low values 1.02 | S. cerevisiae deletion strains, strain wtn01, hits give low values 1.02 | S. cerevisiae strains, strain wild type, hits give low values 1.01
